Assay [1] addresses human Colony Stimulating Factor 1 Receptor (CSF1R), CSF1R (gene 1436) (UniProt P07333). Kind of assay: NVS_ENZ_hCSF1R: NovaScreen (NVS) Enzymatic Assay for human Colony Stimulating Factor 1 Receptor (CSF1R) (AID 2283150). Put shortly:
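Cell-free recombinant human CSF1R kinase with fluorescent substrate, product separated by electrophoretic mobility shift; read 1 h after dosing. Primary screen at 25 uM in duplicate, actives then in concentration-response up to 50 uM, relative to DMSO.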

For assay [2], the target named is human Caspase 5 (CASP5), CASP5 (gene 838) (UniProt P51878). In words: NVS_ENZ_hCASP5: NovaScreen (NVS) Enzymatic Assay for human Caspase 5 (CASP5) (AID 2283137). Put shortly:
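Recombinant human caspase 5 expressed in E. coli, fluorogenic substrate, fluorescence read 2 h after dosing. Single-point 25 uM duplicate screen, then concentration-response to maximum 50 uM for actives; DMSO baseline.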

The target in assay [3] is human AKT serine/threonine Kinase 1 (AKT1), AKT1 (gene 207) (UniProt P31749). Kind of assay: NVS_ENZ_hAKT1: NovaScreen (NVS) Enzymatic Assay for human AKT serine/threonine Kinase 1 (AKT1) (AID 2283138). The gist of the method: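 Recombinant human AKT1 with a specific substrate, product separated by electrophoretic mobility shift, read after 1 h. Compounds at 25 uM in duplicate, then concentration-response up to 50 uM for hits; inhibition relative to DMSO.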

The target in assay [4] is human Casein Kinase 1-delta (CK1D), CSNK1D (gene 1453) (UniProt P48730). In words: NVS_ENZ_hCK1D: NovaScreen (NVS) Enzymatic Assay for human Casein Kinase 1-delta (CK1D) (AID 2283148). Put shortly:
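Recombinant human CK1-delta, cell-free; fluorescent substrate with electrophoretic mobility-shift separation of product, read 1 h after dosing. Single 25 uM duplicate screen, then concentration-response up to 50 uM; loss of signal vs DMSO.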

In another assay the test system is rat CYP3A1, gene 25642. In words: NVS_ADME_rCYP3A1: NovaScreen (NVS) CYP450-related Enzyme Activity (ADME) Assay for rat CYP3A1 (AID 2283126). The gist of the method: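 Cell-free recombinant CYP assay with fluorescent substrate, read 0.5 h after dosing. Screened at 10 uM in duplicate, hits at up to 20 uM in concentration-response; loss of signal versus acetonitrile baseline.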

Assay [5] deals with rat CYP3A2, Cyp3a2 (gene 266682) (UniProt P05183). Kind of assay: NVS_ADME_rCYP3A2: NovaScreen (NVS) CYP450-related Enzyme Activity (ADME) Assay for rat CYP3A2 (AID 2283128). Put shortly: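 Cell-free rat CYP3A2 enzyme assay with fluorescent substrate, read 0.5 h after dosing. Primary duplicate screen at 10 uM; actives run in concentration-response up to 20 uM, relative to acetonitrile baseline.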

Assay [6] addresses rat CYP2A1, Cyp2a1 (gene 24894) (UniProt P11711). Kind of assay: NVS_ADME_rCYP2A1: NovaScreen (NVS) CYP450-related Enzyme Activity (ADME) Assay for rat CYP2A1 (AID 2283114; active means hit-call score of the fitted dose curve at least 0.9, where 1 is the maximum; inactive means score below 0.9). The gist of the method: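 Recombinant rat CYP2A1, cell-free, fluorogenic substrate turnover read by fluorescence intensity 0.75 h after dosing. Primary screen at 10 uM in duplicate; actives rerun as concentration-response up to 20 uM; loss of signal versus acetonitrile control.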

Assay [7] deals with rat CYP2A2, Cyp2a2 (gene 24895) (UniProt P15149). Kind of assay: NVS_ADME_rCYP2A2: NovaScreen (NVS) CYP450-related Enzyme Activity (ADME) Assay for rat CYP2A2 (AID 2283116). The gist of the method: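 Cell-free recombinant rat CYP2A2 activity with fluorogenic substrate, fluorescence read 0.2 h after dosing. Chemicals screened at 10 uM in duplicate, hits then run in concentration-response up to 20 uM; signal loss versus acetonitrile baseline.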

The target in assay [8] is rat CYP2C11, Cyp2c11 (gene 29277) (UniProt P08683). In words: NVS_ADME_rCYP2C11: NovaScreen (NVS) CYP450-related Enzyme Activity (ADME) Assay for rat CYP2C11 (AID 2283118). The gist of the method: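 Cell-free recombinant rat enzyme with fluorescent substrate; readout 0.33 h after dosing, loss of signal versus acetonitrile control. Initial duplicate single-point at 10 uM; actives rerun in concentration series.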

Assay [9] deals with rat CYP2C13, Cyp2c13 (gene 171521) (UniProt P20814). In words: NVS_ADME_rCYP2C13: NovaScreen (NVS) CYP450-related Enzyme Activity (ADME) Assay for rat CYP2C13 (AID 2283121). Put shortly: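 Recombinant rat CYP2C13 with fluorogenic substrate, 0.75 h cell-free incubation; primary screen in duplicate at 10 uM, actives followed in concentration series. Fluorescence loss relative to acetonitrile control indicates inhibition.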

For assay [10], the target named is human Acid Phosphatase 1 (ACP1), ACP1 (gene 52) (UniProt P24666). Kind of assay: NVS_ENZ_hACP1: NovaScreen (NVS) Enzymatic Assay for human Acid Phosphatase 1 (ACP1) (AID 2283136). The gist of the method:
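Recombinant enzyme expressed in Sf9 cells, tested cell-free; activity read by fluorescence with electrophoretic mobility shift separation of substrate and product, 1.5 h after dosing. Primary screen in duplicate at 25 uM, actives then run in concentration series; loss of signal versus DMSO.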

In assay [11] the target is human Caspase 8 (CASP8), CASP8 (gene 841) (UniProt Q14790). Kind of assay: NVS_ENZ_hCASP8: NovaScreen (NVS) Enzymatic Assay for human Caspase 8 (CASP8) (AID 2283146). The gist of the method: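 E. coli-expressed enzyme was used in a cell-free fluorogenic substrate assay read 1 h after dosing. Loss of signal was scored relative to DMSO, and the primary screen was run in duplicate at 25 uM.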

Assay [12] concerns the target human Beta-secretase (BACE), BACE1 (gene 23621) (UniProt P56817). In words: NVS_ENZ_hBACE: NovaScreen (NVS) Enzymatic Assay for human Beta-secretase (BACE) (AID 2283140).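 Further: hits are inhibitors that reduce fluorescent substrate signal versus DMSO.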 Put shortly:
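Cell-free assay of recombinant Sf9-expressed human BACE with fluorescent substrate, read by fluorescence intensity after 1 h. Primary screen in duplicate at 25 uM; actives then run in concentration series; loss of signal relative to DMSO.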

The target in assay [13] is human Dual Specificity Protein Phosphatase 3 (DUSP3), DUSP3 (gene 1845) (UniProt P51452). Kind of assay: NVS_ENZ_hDUSP3: NovaScreen (NVS) Enzymatic Assay for human Dual Specificity Protein Phosphatase 3 (DUSP3) (AID 2283152).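 Further: phosphatase activity of recombinant human DUSP3 on a fluorogenic substrate without cells.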 The gist of the method:
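Cell-free assay with recombinant human DUSP3 and fluorogenic substrate, read by fluorescence intensity. Primary screen ran duplicate at 25 uM; actives followed up in concentration series; loss of signal versus DMSO scored.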

Molecules are shown by their SMILES. Values joined by “and” are separate entries in the source; they are usually repeats but may differ in a detail not shown here. Equal entries are not always repeated. Inconclusive results are not listed. Active and inactive are the calls of the source. How the source made its calls, unless noted: active means hit-call score of the fitted dose curve at least 0.9, where 1 is the maximum; inconclusive means response in the unintended direction; inactive means score below 0.9.

Chain of human Colony Stimulating Factor 1 Receptor (CSF1R), CSF1R (gene 1436) (P07333 whole entry, looked up): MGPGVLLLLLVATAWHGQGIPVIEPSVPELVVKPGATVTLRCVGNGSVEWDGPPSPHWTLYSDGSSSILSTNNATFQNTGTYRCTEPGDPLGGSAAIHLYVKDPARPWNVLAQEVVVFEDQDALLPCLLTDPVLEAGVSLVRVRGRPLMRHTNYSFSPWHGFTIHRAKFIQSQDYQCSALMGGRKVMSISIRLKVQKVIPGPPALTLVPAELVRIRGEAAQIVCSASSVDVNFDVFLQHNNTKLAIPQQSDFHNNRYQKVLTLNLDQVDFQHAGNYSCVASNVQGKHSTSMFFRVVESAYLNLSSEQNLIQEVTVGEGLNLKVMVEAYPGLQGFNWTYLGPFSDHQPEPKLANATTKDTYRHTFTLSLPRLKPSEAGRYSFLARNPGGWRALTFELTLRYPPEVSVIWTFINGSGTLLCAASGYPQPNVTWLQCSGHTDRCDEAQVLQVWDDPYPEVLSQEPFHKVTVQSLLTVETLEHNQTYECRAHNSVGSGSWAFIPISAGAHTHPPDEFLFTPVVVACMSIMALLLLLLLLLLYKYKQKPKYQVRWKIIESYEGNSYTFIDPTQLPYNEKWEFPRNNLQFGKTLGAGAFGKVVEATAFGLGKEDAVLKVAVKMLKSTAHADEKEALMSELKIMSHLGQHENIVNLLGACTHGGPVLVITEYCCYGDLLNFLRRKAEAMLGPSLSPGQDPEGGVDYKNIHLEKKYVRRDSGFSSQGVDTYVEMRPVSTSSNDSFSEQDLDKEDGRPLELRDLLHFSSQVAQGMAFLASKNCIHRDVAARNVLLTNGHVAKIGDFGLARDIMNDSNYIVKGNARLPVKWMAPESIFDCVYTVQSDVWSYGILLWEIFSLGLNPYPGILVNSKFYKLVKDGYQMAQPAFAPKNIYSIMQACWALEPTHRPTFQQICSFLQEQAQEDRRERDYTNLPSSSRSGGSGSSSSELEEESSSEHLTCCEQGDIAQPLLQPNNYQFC
Chain of human Beta-secretase (BACE), BACE1 (gene 23621) (P56817 whole entry, looked up): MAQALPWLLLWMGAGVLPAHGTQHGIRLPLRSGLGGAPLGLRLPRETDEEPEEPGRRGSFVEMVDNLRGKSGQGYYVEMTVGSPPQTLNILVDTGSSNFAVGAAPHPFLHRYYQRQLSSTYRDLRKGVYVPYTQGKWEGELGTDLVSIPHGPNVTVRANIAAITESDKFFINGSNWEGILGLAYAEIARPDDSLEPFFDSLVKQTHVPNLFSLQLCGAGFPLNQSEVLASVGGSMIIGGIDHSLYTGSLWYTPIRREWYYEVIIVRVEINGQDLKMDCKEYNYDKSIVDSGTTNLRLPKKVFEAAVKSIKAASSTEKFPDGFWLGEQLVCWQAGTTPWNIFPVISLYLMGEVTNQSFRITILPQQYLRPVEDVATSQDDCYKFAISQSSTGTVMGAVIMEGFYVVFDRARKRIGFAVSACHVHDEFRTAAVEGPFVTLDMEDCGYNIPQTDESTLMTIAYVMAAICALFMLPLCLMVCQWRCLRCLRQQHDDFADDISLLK
Chain of rat CYP3A2, Cyp3a2 (gene 266682) (P05183 whole entry, looked up): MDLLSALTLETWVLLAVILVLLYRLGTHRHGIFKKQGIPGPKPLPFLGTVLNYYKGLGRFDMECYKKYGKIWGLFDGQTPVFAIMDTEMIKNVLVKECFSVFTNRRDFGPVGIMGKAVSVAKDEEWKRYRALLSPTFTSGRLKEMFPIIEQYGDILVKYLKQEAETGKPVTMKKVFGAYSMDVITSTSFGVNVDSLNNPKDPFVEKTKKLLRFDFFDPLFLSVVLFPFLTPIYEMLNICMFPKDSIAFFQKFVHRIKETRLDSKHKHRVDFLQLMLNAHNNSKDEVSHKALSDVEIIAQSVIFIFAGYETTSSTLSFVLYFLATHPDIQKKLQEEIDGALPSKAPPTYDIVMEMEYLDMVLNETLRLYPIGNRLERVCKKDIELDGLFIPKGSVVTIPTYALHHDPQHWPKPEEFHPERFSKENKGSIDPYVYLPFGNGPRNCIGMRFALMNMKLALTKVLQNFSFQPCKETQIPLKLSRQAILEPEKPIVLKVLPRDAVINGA
Chain of human AKT serine/threonine Kinase 1 (AKT1), AKT1 (gene 207) (P31749 whole entry, looked up): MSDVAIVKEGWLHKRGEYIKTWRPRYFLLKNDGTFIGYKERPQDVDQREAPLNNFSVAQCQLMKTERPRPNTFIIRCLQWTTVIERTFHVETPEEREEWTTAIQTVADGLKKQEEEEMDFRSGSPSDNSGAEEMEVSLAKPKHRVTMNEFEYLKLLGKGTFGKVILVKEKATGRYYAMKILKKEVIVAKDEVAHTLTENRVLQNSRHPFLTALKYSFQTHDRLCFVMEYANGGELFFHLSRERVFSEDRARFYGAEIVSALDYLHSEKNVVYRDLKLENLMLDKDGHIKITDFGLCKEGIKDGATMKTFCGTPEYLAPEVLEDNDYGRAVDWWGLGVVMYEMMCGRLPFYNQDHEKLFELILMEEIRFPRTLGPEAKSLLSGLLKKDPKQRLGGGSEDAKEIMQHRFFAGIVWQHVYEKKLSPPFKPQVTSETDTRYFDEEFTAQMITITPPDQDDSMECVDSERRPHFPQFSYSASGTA
Chain of human Caspase 8 (CASP8), CASP8 (gene 841) (Q14790 whole entry, looked up): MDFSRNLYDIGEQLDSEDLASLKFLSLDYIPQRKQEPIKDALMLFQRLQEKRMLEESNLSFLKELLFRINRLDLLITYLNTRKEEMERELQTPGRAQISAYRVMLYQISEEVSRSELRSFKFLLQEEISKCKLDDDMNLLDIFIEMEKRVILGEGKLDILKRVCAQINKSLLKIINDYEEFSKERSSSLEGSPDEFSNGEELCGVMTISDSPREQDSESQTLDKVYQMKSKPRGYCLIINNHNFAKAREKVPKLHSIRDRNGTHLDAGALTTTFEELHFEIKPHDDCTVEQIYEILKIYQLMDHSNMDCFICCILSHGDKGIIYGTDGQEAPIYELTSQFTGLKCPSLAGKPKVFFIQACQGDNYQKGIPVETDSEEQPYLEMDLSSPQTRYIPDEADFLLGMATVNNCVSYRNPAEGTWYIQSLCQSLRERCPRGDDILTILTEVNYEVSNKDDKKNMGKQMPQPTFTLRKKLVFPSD
Chain of human Casein Kinase 1-delta (CK1D), CSNK1D (gene 1453) (P48730 whole entry, looked up): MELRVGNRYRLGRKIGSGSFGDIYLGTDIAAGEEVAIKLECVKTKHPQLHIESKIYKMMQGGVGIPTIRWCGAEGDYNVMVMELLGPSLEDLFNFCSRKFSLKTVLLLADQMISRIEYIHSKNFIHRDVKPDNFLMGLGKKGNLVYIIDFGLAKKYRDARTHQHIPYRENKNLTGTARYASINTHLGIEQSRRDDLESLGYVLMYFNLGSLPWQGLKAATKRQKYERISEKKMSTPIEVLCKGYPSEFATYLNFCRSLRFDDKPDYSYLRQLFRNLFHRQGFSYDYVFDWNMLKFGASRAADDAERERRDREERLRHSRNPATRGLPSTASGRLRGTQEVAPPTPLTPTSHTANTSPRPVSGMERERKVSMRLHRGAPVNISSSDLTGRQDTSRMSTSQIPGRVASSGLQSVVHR
Chain of rat CYP2C13, Cyp2c13 (gene 171521) (P20814 whole entry, looked up): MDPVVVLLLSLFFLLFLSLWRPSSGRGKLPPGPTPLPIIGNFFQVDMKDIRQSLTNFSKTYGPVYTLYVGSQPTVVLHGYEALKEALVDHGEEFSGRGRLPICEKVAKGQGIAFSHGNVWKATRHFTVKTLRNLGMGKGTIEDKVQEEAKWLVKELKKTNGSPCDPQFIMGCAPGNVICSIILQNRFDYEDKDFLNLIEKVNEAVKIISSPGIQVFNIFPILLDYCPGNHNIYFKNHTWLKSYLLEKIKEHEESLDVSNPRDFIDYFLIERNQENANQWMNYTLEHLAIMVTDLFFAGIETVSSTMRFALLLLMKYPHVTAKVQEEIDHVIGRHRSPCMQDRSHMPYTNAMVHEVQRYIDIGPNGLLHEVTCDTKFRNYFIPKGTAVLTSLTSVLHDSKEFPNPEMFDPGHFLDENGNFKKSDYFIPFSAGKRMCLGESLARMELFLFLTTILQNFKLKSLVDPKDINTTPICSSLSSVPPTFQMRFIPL
Chain of rat CYP2C11, Cyp2c11 (gene 29277) (P08683 whole entry, looked up): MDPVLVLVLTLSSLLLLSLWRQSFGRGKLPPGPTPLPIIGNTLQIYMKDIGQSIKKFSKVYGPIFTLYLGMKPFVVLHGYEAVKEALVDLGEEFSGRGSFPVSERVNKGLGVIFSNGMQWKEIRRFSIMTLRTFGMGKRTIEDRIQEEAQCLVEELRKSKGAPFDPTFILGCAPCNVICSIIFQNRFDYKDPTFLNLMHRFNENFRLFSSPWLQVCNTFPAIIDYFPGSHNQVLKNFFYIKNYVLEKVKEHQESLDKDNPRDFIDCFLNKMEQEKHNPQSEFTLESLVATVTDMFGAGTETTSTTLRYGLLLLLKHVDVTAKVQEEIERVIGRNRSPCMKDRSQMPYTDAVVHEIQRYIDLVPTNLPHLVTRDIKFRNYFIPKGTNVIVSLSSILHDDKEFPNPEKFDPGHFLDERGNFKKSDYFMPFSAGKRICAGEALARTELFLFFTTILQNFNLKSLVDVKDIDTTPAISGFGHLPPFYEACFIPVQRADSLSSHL
Chain of human Caspase 5 (CASP5), CASP5 (gene 838) (P51878 whole entry, looked up): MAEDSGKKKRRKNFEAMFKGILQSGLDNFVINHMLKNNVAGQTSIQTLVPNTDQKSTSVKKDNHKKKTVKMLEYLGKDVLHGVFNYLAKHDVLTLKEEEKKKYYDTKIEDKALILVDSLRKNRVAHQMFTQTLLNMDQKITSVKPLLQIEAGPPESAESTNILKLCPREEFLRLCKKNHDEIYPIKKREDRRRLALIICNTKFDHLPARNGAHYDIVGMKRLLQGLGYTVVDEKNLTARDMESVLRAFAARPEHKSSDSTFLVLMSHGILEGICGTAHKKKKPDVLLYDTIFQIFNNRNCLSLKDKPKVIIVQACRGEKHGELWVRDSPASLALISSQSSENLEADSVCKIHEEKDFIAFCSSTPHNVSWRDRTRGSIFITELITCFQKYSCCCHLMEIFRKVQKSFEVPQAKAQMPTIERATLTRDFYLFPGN
Chain of human Dual Specificity Protein Phosphatase 3 (DUSP3), DUSP3 (gene 1845) (P51452 whole entry, looked up): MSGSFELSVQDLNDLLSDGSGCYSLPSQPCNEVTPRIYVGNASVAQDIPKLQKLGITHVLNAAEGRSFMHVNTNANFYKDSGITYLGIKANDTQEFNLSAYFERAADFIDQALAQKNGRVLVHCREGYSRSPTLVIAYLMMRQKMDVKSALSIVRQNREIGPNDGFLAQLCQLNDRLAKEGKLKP

Turning to `Cc1oc2c(NC(=O)c3c(Cl)cccc3Cl)cccc2c1C(C)(C)O`, the call in assay [1] was inactive.

On to `CC[C@H](NC(=O)c1cc(F)ccc1NS(=O)(=O)c1cccc2cccnc12)c1ccccc1`, for which the result in assay [2] was inactive.

Turning to `CCCC(=O)OCCC(C)C`, the compound was called inactive in assay [1].

The term AC50 denotes the midpoint of the concentration-response curve, whichever way the signal moves. For the compound `O=CCCCC=O`, the AC50 in assay [3] was 25 µM (active). Further, the call in assay [4] was inactive.

As to `O=c1c(-c2ccc(O)cc2)coc2cc(O)cc(O)c12`, the AC50 in the assay with rat CYP3A1, gene 25642 was 8.92 µM (active) and 5.71 µM (active); in assay [5], 995 nM (active) and 815 nM (active) and 5.56 µM (active).

As for `CC/C(=C(/CC)c1ccc(O)cc1)c1ccc(O)cc1`, the AC50 is 8.99 µM (active) in [6]; 10.2 µM (active) in [7]; 1.95 µM (active) and 7.02 µM (active) in assay [8]; 1.08 µM (active) and 3.79 µM (active) in [9]. The call in assay [10], in assay [3], in [11], in assay [4] and in assay [1] was inactive.

Regarding `O=C(O)c1ccccc1-n1cc(C(=O)O)c(=O)c2cc(Nc3c(F)cc(F)cc3Cl)c(Cl)cc21`, the AC50 in assay [12] was 5.43 µM (active).

As for `CCCCCCCCOc1ccc(C(=O)c2ccccc2)c(O)c1`, the call in [11] and in assay [13] was inactive.

On to `OCCO`, for which the result in assay [12] was inactive.

For `NC(=O)c1nc(-c2cccc(-c3cc(F)ccc3OCC(F)(F)C(F)(F)F)c2)n[nH]1`, the call in [12] was inactive.

For the origin of these results see PubChem BioAssay (EPA / NIEHS).
